{"source": "the supplement of paper PMC3898565", "note": "± gives the uncertainty stated by the source.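 Also: viable cell number estimated from Alamar Blue fluorescence read at 560/90, part of a single-dose primary screen of an FDA-approved drug library.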"}
{"system": "U87", "assay": "cell viability relative to vehicle control; higher = less growth inhibition (less active)", "conditions": "10 µM; 72 h", "units": {"cell viability": "%"}}
{"smiles": "C[C@]12CC[C@H](O)CC1=CC[C@@H]1[C@@H]2CC[C@]2(C)C(=O)CC[C@@H]12", "cell viability": "116 ± 9.3"}
{"smiles": "COc1ccc2[nH]cc(C3=CCNCC3)c2c1", "cell viability": "105 ± 2.3"}
{"smiles": "NC(=O)C[S+]([O-])C(c1ccccc1)c1ccccc1", "note": "(centres undefined) [Modafinil]", "cell viability": "107 ± 1.4"}
{"smiles": "C[C@]12CCC(=O)C=C1CC[C@@H]1[C@@H]2CC[C@@]2(C)[C@H]1CC[C@]2(C)O", "note": "[Methyltestosterone]", "cell viability": "66.4 ± 2.3"}
{"smiles": "CN1C(=O)CN=C(c2ccccc2)c2cc(Cl)ccc21", "note": "[Diazepam]", "cell viability": "98.6 ± 2.1"}
{"smiles": "OC1CCCCC1N1CCC(c2ccccc2)CC1", "note": "(centres undefined)", "cell viability": "95 ± 2.2"}
{"smiles": "c1ccc2c(c1)Nc1ccccc1S2", "cell viability": "110.5 ± 0.17"}
{"smiles": "C=C(C)[C@@H]1[C@H]2OC(=O)[C@@H]1[C@]1(O)C[C@H]3O[C@]34C(=O)O[C@H]2[C@]14C.CC(C)(O)[C@@H]1[C@H]2OC(=O)[C@@H]1[C@]1(O)C[C@H]3O[C@]34C(=O)O[C@H]2[C@]14C", "note": "[Picrotin - Picrotoxinin]", "cell viability": "105 ± 1.3"}
{"smiles": "C=C1C[C@@H]2[C@H](CC[C@]3(C)C(=O)CC[C@@H]23)[C@@]2(C)C=CC(=O)C=C12", "cell viability": "107 ± 2.5"}
{"smiles": "C[C@]12CC[C@H]3[C@@H](CCC4=CC(=O)CC[C@@H]43)[C@@H]1CC[C@@H]2O", "note": "[Nandrolone]", "cell viability": "101.5 ± 0.8"}
{"smiles": "Cc1ccc(-c2nc3ccc(C)cn3c2CC(=O)N(C)C)cc1", "cell viability": "106 ± 1.9"}
{"smiles": "C[C@]12CCC(=O)C[C@@H]1CC[C@@H]1[C@@H]2CC[C@@]2(C)[C@H]1CC[C@]2(C)O", "note": "[Mestanolone]", "cell viability": "105.6 ± 0.93"}
{"smiles": "COc1ccc(CCN)cc1OC", "note": "[Homoveratrylamine]", "cell viability": "104 ± 1.1"}
{"smiles": "Oc1ccc2c3c1O[C@H]1c4[nH]c5ccccc5c4C[C@@]4(O)[C@@H](C2)N(CC2CC2)CC[C@]314", "note": "[Naltrindole]", "cell viability": "105 ± 3"}
{"smiles": "C#CCN(C)[C@H](C)Cc1ccccc1", "note": "[Selegiline]", "cell viability": "103 ± 1.2"}
{"smiles": "COC(=O)N1CCN(C(=O)Cc2ccc(Cl)c(Cl)c2)C(CN2CCCC2)C1", "note": "(centres undefined)", "cell viability": "105 ± 2.6"}
{"smiles": "NC(=O)OCCCc1ccccc1", "cell viability": "104 ± 1.9"}
{"smiles": "CNC1CC(c2ccc(Cl)c(Cl)c2)c2ccccc21", "note": "(centres undefined) [Indatraline]", "cell viability": "99.93 ± 0.57"}
{"smiles": "O=C(O)C(Cl)Cl", "cell viability": "101 ± 1.6"}
{"smiles": "CC(C)CC(N(C)C)C1(c2ccc(Cl)cc2)CCC1", "note": "(centres undefined)", "cell viability": "108 ± 1.9"}
{"smiles": "CS(=O)(=O)Nc1ccc(Cc2noc(-c3ccc4[nH]cc(CCN)c4c3)n2)cc1", "cell viability": "106 ± 1.2"}
{"smiles": "c1ccc2c3c([nH]c2c1)CNCC3", "cell viability": "104 ± 1.1"}
{"smiles": "CNC(=O)Oc1ccc2c(c1)[C@]1(C)CCN(C)[C@@H]1N2C", "note": "[Physostigmine]", "cell viability": "93 ± 1.4"}
{"smiles": "C[N+]1(C)CCN(c2ccccc2)CC1", "cell viability": "96.62 ± 0.74"}
{"smiles": "CC(C)[C@]12O[C@H]1[C@@H]1O[C@]13[C@]1(O[C@H]1C[C@H]1C4=C(CC[C@@]13C)C(=O)OC4)[C@@H]2O", "cell viability": "26.3 ± 2.5"}
{"smiles": "CC(O)(CS(=O)(=O)c1ccc(F)cc1)C(=O)Nc1ccc(C#N)c(C(F)(F)F)c1", "note": "(centres undefined)", "cell viability": "103 ± 1.5"}
{"smiles": "COc1cccc(C2(O)CCCCC2CN(C)C)c1", "note": "(centres undefined) [Tramadol]", "cell viability": "102 ± 2.1"}
{"smiles": "Cc1nnc2n1-c1ccc(Cl)cc1C(c1ccccc1)=NC2", "note": "[Alprazolam]", "cell viability": "89.23 ± 0.4"}
{"smiles": "CC(C)CC(N(C)C)C1(c2ccc(Cl)cc2)CCC1", "note": "(centres undefined) [Sibutramine]", "cell viability": "111.8 ± 0.39"}
{"smiles": "CC(=O)O[C@H]1C[C@@H]2CC[C@@H]3[C@H](CC[C@@]4(C)[C@H]3C[C@H]([N+]3(C)CCCCC3)[C@@H]4OC(C)=O)[C@@]2(C)C[C@@H]1[N+]1(C)CCCCC1", "note": "[Pancuronium]", "cell viability": "103.79 ± 0.081"}
{"smiles": "CN1C(=O)COc2c(C(=O)NC3CN4CCC3CC4)cc(Cl)cc21", "note": "(centres undefined) [Azasetron]", "cell viability": "103 ± 1.1"}
{"smiles": "c1cncc([C@@H]2CCCN2)c1", "note": "[Nornicotine]", "cell viability": "111 ± 3.4"}
{"smiles": "CNCC(O)c1ccc(O)cc1", "note": "(centres undefined)", "cell viability": "107 ± 4.5"}
{"smiles": "CCCCCCCCCOc1ccc2[nH]cc(CCN)c2c1", "note": "[5-Nonyloxytryptamine]", "cell viability": "37.1 ± 1.2"}
